Active and inactive are the calls of the source. Rule for the calls: active = hit-call score of the fitted dose curve at least 0.9, where 1 is the maximum; inactive = score below 0.9.
Assays:
[1] = ATG_ISRE_CIS: Attagene CIS-FACTORIAL HepG2 Assay for human Interferon Regulatory Factor 1 (IRF1) binding to an Interferon-Stimulated Response Element (ISRE) (AID 2282948); conditions: HepG2 ISRE cis-reporter (Attagene), mRNA transcription readout; actives raise or lower the signal
In short: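 Transfected HepG2 (multiple reporter transcription units, cis elements) dosed 24 h. RNA → oligo(dT) RT → PCR → 6-FAM primer extension → HpaI → CE. DMSO = negative control/baseline.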

[2] = ATG_M_32_CIS: Attagene CIS-FACTORIAL HepG2 Assay for M32 Transcription Factor (Internal Marker) (AID 2282949); conditions: HepG2 Attagene cis-factorial M32 reporter, mRNA; actives raise or lower the signal;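 note: background control marker of the multiplexed CIS panel rather than a real target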
In short: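 Fluorescent capillary electrophoresis peaks of HpaI-digested, FAM-labelled RT-PCR reporter products give the signal. Source: transiently transfected human liver HepG2 cells, 24 h after chemical dosing; bidirectional fitting against DMSO.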

[3] = ATG_M_06_CIS: Attagene CIS-FACTORIAL HepG2 Assay for M06 Transcription Factor (Internal Marker) (AID 2282950); conditions: HepG2 Attagene CIS-FACTORIAL M06 internal marker reporter; actives raise or lower the signal
In short: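 Measured 24 h post-dosing in transiently transfected HepG2 cells, this internal-marker endpoint reports reporter mRNA via RT-PCR with fluorescent primer extension and capillary electrophoresis. DMSO served as negative control and baseline for bidirectional fitting.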

[4] = molecular target: Hepatocyte nuclear factor 6 (Homo sapiens) (UniProt Q9UBC0); test: ATG_HNF6_CIS: Attagene CIS-FACTORIAL HepG2 Assay for human Hepatocyte Nuclear Factor 6 (HNF6) (AID 2282952); conditions: HepG2 Attagene cis-factorial HNF6 reporter transcription; actives raise or lower the signal
Chain of Hepatocyte nuclear factor 6 (Homo sapiens) (Q9UBC0 whole entry, looked up): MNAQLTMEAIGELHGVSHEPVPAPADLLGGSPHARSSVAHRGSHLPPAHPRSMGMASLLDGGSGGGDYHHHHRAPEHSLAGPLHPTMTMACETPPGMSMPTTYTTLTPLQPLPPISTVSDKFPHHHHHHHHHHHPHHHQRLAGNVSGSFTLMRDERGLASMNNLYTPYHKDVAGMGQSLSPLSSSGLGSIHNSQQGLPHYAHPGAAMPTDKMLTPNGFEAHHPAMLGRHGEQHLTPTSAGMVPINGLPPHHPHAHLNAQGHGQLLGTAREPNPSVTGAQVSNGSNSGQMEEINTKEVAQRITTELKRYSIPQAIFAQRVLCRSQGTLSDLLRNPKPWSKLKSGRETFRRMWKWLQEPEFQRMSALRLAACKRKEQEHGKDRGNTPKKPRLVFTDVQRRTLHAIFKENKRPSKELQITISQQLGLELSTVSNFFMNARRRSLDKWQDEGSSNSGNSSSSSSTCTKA
In short: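 HepG2 cells transiently transfected with cis-element-driven multiple reporter transcription units, dosed 24 h; reporter mRNA quantified by RT-PCR, FAM primer extension, HpaI digestion and capillary electrophoresis; bidirectional fit versus DMSO baseline.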

[5] = molecular target: Heat shock factor protein 1 (Homo sapiens) (UniProt Q00613); test: ATG_HSE_CIS: Attagene CIS-FACTORIAL HepG2 Assay for human Heat Shock Transcription Factor 1 (HSE) (AID 2282953); conditions: HepG2 HSE cis-reporter, Attagene RNA transcription; actives raise or lower the signal
Chain of Heat shock factor protein 1 (Homo sapiens) (Q00613 whole entry, looked up): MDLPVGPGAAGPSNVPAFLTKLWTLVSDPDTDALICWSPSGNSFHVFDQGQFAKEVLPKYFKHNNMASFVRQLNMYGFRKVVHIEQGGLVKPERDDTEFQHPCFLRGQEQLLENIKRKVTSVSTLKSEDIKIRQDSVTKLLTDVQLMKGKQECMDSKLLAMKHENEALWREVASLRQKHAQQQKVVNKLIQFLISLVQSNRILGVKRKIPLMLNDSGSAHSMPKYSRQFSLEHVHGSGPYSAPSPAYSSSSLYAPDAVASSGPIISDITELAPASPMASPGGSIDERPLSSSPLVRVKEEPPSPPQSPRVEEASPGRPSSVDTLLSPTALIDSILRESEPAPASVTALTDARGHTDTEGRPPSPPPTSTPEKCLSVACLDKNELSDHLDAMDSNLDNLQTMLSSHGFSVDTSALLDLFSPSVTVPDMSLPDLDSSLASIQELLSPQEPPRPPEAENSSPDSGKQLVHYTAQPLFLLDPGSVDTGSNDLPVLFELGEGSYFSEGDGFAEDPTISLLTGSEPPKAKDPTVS
In short: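 Reporter mRNA induction in HepG2 is measured 24 h after dosing, using transiently transfected multiplexed cis-regulated reporter units. Signal comes from capillary electrophoresis of labelled RT-PCR products, with DMSO as negative control.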

[6] = ATG_MRE_CIS: Attagene CIS-FACTORIAL HepG2 Assay for human Metal Responsive Element (MRE) (AID 2282954); conditions: HepG2 MRE cis-reporter transcription, Attagene multiplex; actives raise or lower the signal
In short: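 HepG2 cells transiently transfected with cis-element-driven reporter units; mRNA measured 24 h after dosing. Reporter transcripts quantified by RT-PCR, FAM labelling, HpaI digestion and capillary electrophoresis; bidirectional fit versus DMSO.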

[7] = ATG_PBREM_CIS: Attagene CIS-FACTORIAL HepG2 Assay for human Phenobarbital-responsive Enhancer Module (PBREM) (AID 2282955); conditions: HepG2 PBREM cis-reporter, Attagene multiplexed transcription; actives raise or lower the signal
In short: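 Fluorescence of labelled reporter cDNA fragments, resolved by capillary electrophoresis, gives mRNA induction in transfected HepG2 cells treated for 24 h; DMSO serves as negative control and baseline.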

[8] = ATG_PXRE_CIS: Attagene CIS-FACTORIAL HepG2 Assay for human Pregnane X Receptor Element (PXRE) (AID 2282957); conditions: HepG2 Attagene CIS-FACTORIAL PXRE reporter, mRNA; actives raise or lower the signal
In short: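 HepG2 cells transiently transfected with cis-regulated multiple reporter transcription units; endogenous factor activity measured as reporter mRNA 24 h after dosing. RT-PCR, fluorescent primer extension, HpaI digestion, capillary electrophoresis; bidirectional fit versus DMSO baseline.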

[9] = molecular target: Paired box protein Pax-6 (Homo sapiens) (UniProt P26367); test: ATG_Pax6_CIS: Attagene CIS-FACTORIAL HepG2 Assay for human Paired Box 6 (PAX6) (AID 2282956); conditions: HepG2 CIS-FACTORIAL PAX6 reporter transcription, RNA readout; actives raise or lower the signal
Chain of Paired box protein Pax-6 (Homo sapiens) (P26367 whole entry, looked up): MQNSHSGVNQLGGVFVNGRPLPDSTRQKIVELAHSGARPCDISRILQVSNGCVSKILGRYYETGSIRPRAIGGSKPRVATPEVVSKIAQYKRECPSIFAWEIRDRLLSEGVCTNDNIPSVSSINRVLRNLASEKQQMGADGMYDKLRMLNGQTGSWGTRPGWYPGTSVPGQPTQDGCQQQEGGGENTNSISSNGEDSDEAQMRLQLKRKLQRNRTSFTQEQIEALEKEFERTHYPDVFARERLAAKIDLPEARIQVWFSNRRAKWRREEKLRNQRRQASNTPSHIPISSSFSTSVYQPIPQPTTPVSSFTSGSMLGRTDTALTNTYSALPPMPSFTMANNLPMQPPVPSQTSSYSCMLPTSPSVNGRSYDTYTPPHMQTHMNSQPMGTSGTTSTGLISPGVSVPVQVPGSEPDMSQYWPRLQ
In short: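 Transient MRTU transfection of HepG2 → compound exposure 24 h → TriZol RNA, oligo(dT) RT → PCR, 6-FAM primer extension, HpaI cut → capillary electrophoresis; activity fitted both directions against DMSO.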

[10] = molecular target: Hypoxia-inducible factor 1-alpha (Homo sapiens) (UniProt Q16665); test: ATG_HIF1a_CIS: Attagene CIS-FACTORIAL HepG2 Assay for human Hypoxia Inducible Factor 1 (HIF1A) (AID 2282951); conditions: HepG2 Attagene cis-factorial HIF1a reporter transcription; actives raise or lower the signal
Chain of Hypoxia-inducible factor 1-alpha (Homo sapiens) (Q16665 whole entry, looked up): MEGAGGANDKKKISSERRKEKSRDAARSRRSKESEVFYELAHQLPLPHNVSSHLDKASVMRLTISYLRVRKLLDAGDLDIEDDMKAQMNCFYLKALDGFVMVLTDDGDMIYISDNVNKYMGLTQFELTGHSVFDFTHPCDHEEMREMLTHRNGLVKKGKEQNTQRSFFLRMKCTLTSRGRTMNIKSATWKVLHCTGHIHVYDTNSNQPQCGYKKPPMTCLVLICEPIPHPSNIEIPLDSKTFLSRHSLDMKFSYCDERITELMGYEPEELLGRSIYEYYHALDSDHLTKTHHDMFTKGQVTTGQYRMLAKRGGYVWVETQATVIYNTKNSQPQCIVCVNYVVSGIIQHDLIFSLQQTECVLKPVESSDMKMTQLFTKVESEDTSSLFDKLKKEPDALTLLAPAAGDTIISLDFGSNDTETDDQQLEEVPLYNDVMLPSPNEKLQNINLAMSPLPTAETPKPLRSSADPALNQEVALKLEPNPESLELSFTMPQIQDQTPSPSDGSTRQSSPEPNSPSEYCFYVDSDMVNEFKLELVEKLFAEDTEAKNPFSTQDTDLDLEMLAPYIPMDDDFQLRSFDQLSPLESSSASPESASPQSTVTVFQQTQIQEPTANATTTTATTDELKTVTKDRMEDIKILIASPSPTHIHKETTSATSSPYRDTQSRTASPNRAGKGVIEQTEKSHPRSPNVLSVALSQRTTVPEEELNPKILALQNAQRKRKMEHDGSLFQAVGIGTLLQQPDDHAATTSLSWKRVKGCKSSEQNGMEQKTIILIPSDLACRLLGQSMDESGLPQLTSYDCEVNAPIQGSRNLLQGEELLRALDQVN
In short: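 Measures endogenous transcription-factor activity through cis-regulated reporter mRNA in HepG2. Cells dosed 24 h; transcripts quantified by RT-PCR with 6-FAM-labelled products separated by capillary electrophoresis; DMSO serves as negative control.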

Row | Structure (SMILES) | outcome [1] | outcome [2] | outcome [3] | outcome [4] | outcome [5] | outcome [6] | outcome [7] | AC50 [8] | outcome [8] | outcome [9] | outcome [10] | AC50 [7]
1 | Clc1cnc(Oc2ccc(Oc3ncc(Cl)cc3Cl)cc2)c(Cl)c1 | inactive | inactive | inactive | inactive | inactive | inactive | inactive | 9.96 µM (active) | – | – | – | –
2 | C#C[C@]1(O)CC[C@H]2[C@@H]3CCC4=CC(=O)CC[C@]4(C)[C@H]3CC[C@@]21C | inactive | inactive | inactive | inactive | inactive | inactive | inactive | – | inactive | – | – | –
3 | O=C(O)CC(O)(CC(=O)O)C(=O)O | inactive | inactive | inactive | inactive | inactive | inactive | inactive | – | inactive | inactive | – | –
4 | C[C@H]1C(=O)O[C@@H]2CCN3CC=C(COC(=O)[C@](C)(O)[C@]1(C)O)[C@H]23 | inactive | inactive | inactive | inactive | inactive | – | – | – | inactive | – | – | –
5 | Cl[C@H]1OCCO[C@@H]1Cl | inactive | inactive | inactive | inactive | inactive | inactive | inactive | – | inactive | – | – | –
6 | N#Cc1ccccc1Cl | inactive | inactive | inactive | inactive | inactive | – | – | 26.4 µM (active) | – | inactive | – | –
7 | CN(C)[C@@H]1C(=O)C(C(N)=O)=C(O)[C@@]2(O)C(=O)C3=C(O)c4c(O)ccc(Cl)c4[C@@](C)(O)[C@H]3C[C@@H]12 | inactive | inactive | inactive | inactive | inactive | inactive | inactive | – | – | inactive | – | –
8 | Nc1ccc(Br)cc1 | inactive | inactive | inactive | inactive | – | inactive | inactive | – | inactive | inactive | – | –
9 | CC(C)(c1ccc(O)c(-c2ccccc2)c1)c1ccc(O)c(-c2ccccc2)c1 | inactive | inactive | inactive | inactive | – | – | inactive | 0.965 µM (active) | – | inactive | – | –
10 | CCN(N=O)C(N)=O | inactive | inactive | inactive | inactive | inactive | inactive | – | – | inactive | inactive | – | –
11 | O=S1OC[C@@H]2[C@H](CO1)[C@]1(Cl)C(Cl)=C(Cl)[C@@]2(Cl)C1(Cl)Cl (some centres not stated) | inactive | inactive | inactive | inactive | – | – | – | 2.34 µM (active) | – | – | inactive | 26.4 µM (active)
12 | C=C(C)[C@@H]1CC=C(C=O)CC1 | inactive | inactive | inactive | inactive | inactive | – | – | 9.25 µM (active) | – | inactive | – | –
13 | OCCCCO | inactive | inactive | inactive | inactive | inactive | inactive | inactive | 59 µM (active) | – | inactive | – | –
14 | CCCCC(CC)C(=O)Cl (configuration not stated) | inactive | inactive | inactive | inactive | – | inactive | inactive | – | – | inactive | – | –
